# Hits are enriched below; roughly 1.3% of the tested compounds scored in any of these assays.
# LAP4 TOR yeast = modulators of LAP4-GFP expression in yeast, primary screen, S. cerevisiae, multiplex flow cytometry, MLPCN library; 3 h; median GFP as percent of DMSO wells; GFP response vs DMSO, % at 10 µM; 0.34% of 320,000 active; AID 2023, 2009;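 active = GFP response vs DMSO above a set limit, about the screen mean plus 3 SD, cut at about 150% in these data; inconclusive = under 70 cell events counted for the yeast strain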
# CIT2-GFP yeast = modulators of CIT2-GFP expression in yeast, primary screen, S. cerevisiae, GFP fusion, multiplex flow cytometry, MLPCN library; 0.065% of 320,000 active; AID 2029, 2009; GFP response vs DMSO, % at 10 µM; S. cerevisiae CIT2-GFP strain, 3 h; 100 means same as DMSO wells;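 active = GFP response relative to DMSO above a set limit, near the screen mean plus 3 SD, cut at about 150% in these data; inconclusive = Fewer than 70 cells measured for a yeast strain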;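 also: ratio of well median GFP fluorescence to mean of DMSO wells on the plate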
# RPL19A-GFP yeast = RPL19A-GFP expression modulators in yeast, primary screen, cell-based, S. cerevisiae, multiplex flow cytometry, MLPCN | S. cerevisiae RPL19A-GFP strain, 3 h; hits give low values | percent response vs DMSO, % at 10 µM | 0.3% of 330,000 active;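 active = percent response vs DMSO below 50%; inconclusive = fewer than 70 events counted for the yeast strain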;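 also: median channel GFP fluorescence of the barcoded RPL19A-GFP strain; ratio of sample median GFP to plate DMSO average so 100% = DMSO; lower means less RPL19A-GFP as with rapamycin TOR inhibition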
# AGP1-GFP MLPCN = modulators of AGP1-GFP expression in yeast TOR pathway, primary screen, cell-based, multiplex flow cytometry, S. cerevisiae, MLPCN library | 3 h; GFP as percent of DMSO wells | GFP response vs DMSO, % at 10 µM | 0.02% of 320,000 active | AID 2066, 2009;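 active = GFP response relative to DMSO above a set limit, near screen average plus 3 SD, cut at about 150% in these data; inconclusive = fewer than 70 cells counted for the yeast strain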;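 also: median GFP channel fluorescence of the gated AGP1 strain per well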
# MEP2-GFP yeast = modulators of MEP2-GFP levels in yeast, primary screen, S. cerevisiae, multiplex flow cytometry, MLPCN library; S. cerevisiae MEP2-GFP strain, 3 h; 100% = DMSO control level; GFP response vs DMSO, % at 10 µM; 0.51% of 330,000 active; AID 2016, 2009;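 active = GFP response versus DMSO above a set limit, roughly screen mean plus 3 SD, cut at about 180% in these data; inconclusive = fewer than 70 cells counted for a yeast strain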;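 also: median GFP fluorescence of the barcode-gated MEP2-GFP cells per well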
# Efflux pump inh = inhibitors of Candida efflux pumps in yeast, primary screen, S. cerevisiae, Nile Red, multiplex; S. cerevisiae Candida pump triplex; inhibition, % at 10 µM; 0.44% of 330,000 active; AID 485275, 2010;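 active = plate passing quality check with inhibition over a set limit, or well fluorescence over plate mean plus 4 SD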;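 also: Nile Red retained in pooled yeast measured as flow cytometry median fluorescence; 0% = buffer negative control and 100% = Enniatin B positive control; higher means more Nile Red kept so more efflux inhibition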
# Starred values were filed as active, the others as inactive; ? = inconclusive; · = no result given; + = active, no number; [ ] = dose if it differs, or a comment.
SMILES,LAP4 TOR yeast,CIT2-GFP yeast,RPL19A-GFP yeast,AGP1-GFP MLPCN,MEP2-GFP yeast,Efflux pump inh
O=C(CN1C(=O)CC(c2ccco2)Sc2ccccc21)Nc1ccccc1F (stereo not given),100,101,102,104,98,0
CC1CCN(c2ccc([N+](=O)[O-])cc2C(=O)NCC2CCCO2)CC1 (stereo not given),101,99,97,103,106,0
CC(NC(=O)/C(C#N)=C/c1ccc([N+](=O)[O-])o1)c1ccccc1 (stereo not given),895*[may fluoresce violet],?,203,150,+[may fluoresce violet],1
OC1(c2ccc(F)cc2)CCN(Cc2cccnc2)CC1,98,97,101,99,111,0
COc1cc([N+](=O)[O-])c2ncsc2c1,101,102,102,103,104,0
COC(=O)c1ccc(NC(=O)c2cccc(C)c2[N+](=O)[O-])cc1,95,98,104,96,98,0
C#CCOCCOCCOCCNc1nc(N2CCN(C(=O)CCCCCCCCCCNC(=O)[C@H](CO)n3cc(CCCCCN)nn3)CC2)nc(N2CCN(C(=O)CCCCCCCCCCNC(=O)[C@H](CCCN=C(N)N)n3cc(C[C@@H](C)CC)nn3)CC2)n1,162*,94,72,98,97,0
CCOC(=O)/C(C#N)=N/Nc1ccccc1C(=O)O,101,105,109,106,108,0
COC1=C(c2ccccc2)C(=O)c2ccccc2C1=O,109,95,104,94,97,0
Cc1ccc(NS(=O)(=O)c2ccc(CCC(=O)N3CCOCC3)cc2)cc1,91,109,60,22,181*,0
O=C(NCC1CCCO1)c1nn2c(C(F)(F)F)cc(-c3cc(Br)cs3)nc2c1Br (stereo not given),67,?,44*[may fluoresce violet],?,231*[may fluoresce violet],0
CCOC(=O)N1CCC(NC(=O)c2cc3c(-c4cccc(OC)c4)nn(C)c3s2)CC1,214*,90,55,100,97,0
O=[N+]([O-])c1cnccc1Nc1ccccc1,102,96,98,96,101,0
COc1ccc(C)cc1NC(=O)CNC(C)C(=O)Nc1cc(Cl)ccc1Cl (stereo not given),96,101,103,103,107,0
COc1ccc(-c2nn(-c3ccccc3)cc2C(=O)NC(=S)NNC(=O)c2ccncc2)cc1,150*,107,103,101,113,0
NC(=O)C(c1cccc(Cl)c1)c1ncc(C(F)(F)F)cc1Cl (stereo not given),85,?,53,20,239*[may fluoresce violet],0
Cc1ccc(NC(=O)c2cc(NC(=O)c3ccco3)ccc2N2CCCCC2)cc1,90,?,27*[may fluoresce violet],?,371*[may fluoresce violet],0
COc1ccc(NC(=O)c2cn(-c3ccccc3)nc2-c2ccncc2)cc1,103,97,98,101,97,0
COC(=O)CCC(=O)N1CCCC(N2CCN(c3ccc(OC)cc3)CC2)C1 (stereo not given),88,110,100,101,102,0
CCCCn1nc(C(=O)Nc2ccc3c(c2)OCCO3)c2ccccc2c1=O,94,92,93,91,91,0
Cn1cnnc1SCc1ccc(C(=O)n2ncc(C#N)c2N)cc1,106,·,23*[may fluoresce violet],?,303*[may fluoresce violet],0
CCOc1ccccc1NC(=O)COC(=O)C1CC(=O)N(c2c(C)cccc2C)C1 (stereo not given),110,91,96,99,101,1
Cc1ccc(S(=O)(=O)c2cc3c(=O)n4ccccc4nc3n(CCCN3CCOCC3)c2=N)cc1C,86,?,41*[may fluoresce violet],?,136,0
CC(C)c1nnc(SCC(=O)N2CCc3ccccc32)n1N,103,101,110,106,124,0
CCOc1cc(N2CCOCC2)c(OCC)cc1NC(=O)c1[nH]c(C)c(C(C)=O)c1C,109,96,97,108,102,0
SMILES,LAP4 TOR yeast,CIT2-GFP yeast,RPL19A-GFP yeast,AGP1-GFP MLPCN,MEP2-GFP yeast,Efflux pump inh
COc1ccc(-c2cc(CNC(=O)CN3CCN(C)CC3)on2)cc1,87,?,·,32,257*[may fluoresce violet],0
CC1CCN(c2nc3c(=O)[nH]c(N)nc3n2[C@@H]2O[C@H](CO)[C@@H](O)[C@H]2O)CC1,99,?,86,?,+[may fluoresce violet],0
O=C(COC(=O)c1ccc(S(=O)(=O)Nc2ccccc2)cc1)NCCN1C(=O)CSC1=O,100,108,99,102,106,0
CCC(c1nnnn1CCOC)N1CCN(Cc2ccccc2OC)CC1 (stereo not given),84,?,·,?,260*[may fluoresce violet],0
Cc1oc2c(CN3CCCC(C)C3)c(O)ccc2c(=O)c1-c1ccccc1 (stereo not given),99,94,50,56,253*,0
Cc1ccccc1NC(=O)c1cc2c(=O)n3cccc(C)c3nc2s1,93,101,106,104,107,0
CCc1ccc2[nH]c(C(=O)Nc3ccc(C)c(F)c3)cc2c1,88,93,102,91,105,0
CCOC(=O)c1c(C)[nH]c(C)c1C(=O)COC(=O)/C=C/c1ccc(OC(F)F)cc1,111,102,104,115,122,0
CNc1sc(C(=O)c2ccc(F)cc2)c(N)c1-c1nc2ccccc2s1,153*[may fluoresce violet],?,96,42,97,0
COC(=O)c1ccc(/C=C2/SC(=S)N(CCC(=O)NCCCN3CCOCC3)C2=O)cc1,89,?,58,?,566*[may fluoresce violet],0
O=C(CCc1nc(-c2ccccc2F)no1)Nc1cccnc1,105,94,93,107,94,-1
O=C(Nc1c2c(nn1-c1ccccc1)CS(=O)C2)c1ccco1 (stereo not given),168*,82,77,113,90,-1
COc1cccc(NC(=O)[C@@H]2CCCN2C(=O)[C@@H]2Cc3ccccc3CN2C(=O)OC(C)(C)C)c1,78,?,19*[may fluoresce violet],16,159,0
Cc1cccc(C)c1NC(=O)Cn1nc(-c2ccccc2)nc1-c1ccccc1,95,104,98,99,102,0
O=S(=O)(c1ccccc1)N1CCN(CC2CC3C=CC2C3)CC1 (stereo not given),106,104,100,101,105,0
Cc1cccn2c(=O)c3cc(C(=O)NC(C)c4ccccc4)c(=N)n(CCCn4ccnc4)c3nc12 (stereo not given),97,?,65,18,270*[may fluoresce violet],0
CC(=O)c1ccc(CCCCCCCCCC(=O)O)s1,153*,92,96,100,99,0
COc1ccc(NC(=O)Nc2c(O)ccc3ccccc23)cc1,96,?,22*[may fluoresce violet],?,?,0

# Screening data from PubChem BioAssay.
